# From PubChem BioAssay AID1233 (SRMLSC, 2008)
# Potency and affinity values are given separately. A number with no mark means an inactive call.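 Rule for the calls: active = a dose-response curve fit returns a half-maximal inhibitory concentration, extrapolated values included; inactive = the fit returns no such concentration.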 Residues, ends and D or L forms follow the SMILES beside them.
# Molecular target: HMG-CoA reductase [Enterococcus faecalis] (UniProt Q9FD70)
# Assay: class II HMG-CoA reductase inhibition potency – biochemical, Enterococcus faecalis, confirmation (AID 1233);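 note: 0% = full reaction carrier wells and 100% = background wells lacking mevalonate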
# Details: purified E. faecalis HMGR, NADPH absorbance 340 nm kinetics; series mostly up to 100 µM; inhibition: at the top concentration
row,Compound,inhibition
1,CCN1CCN(C(=O)Cc2ccccc2OC)CC1,-4.39%
2,CCCCC(CC)CNCC(O)c1ccccc1 (stereo unspecified),-0.48%
3,CCN(CCNc1ccc([N+](=O)[O-])c2cccnc12)S(=O)(=O)c1ccccc1,-0.43%
4,CCCn1cc(C(=O)O)cn1,-0.87%
5,O=[N+]([O-])/C(Cl)=C1\NCCN1Cc1ccc(Cl)nc1,-0.72%
6,O=C(O)[C@@H]1C[C@H]1[C@@H](NP(=O)(c1ccccc1)c1ccccc1)c1ccccc1,-6.79%
7,CC1(C)C(C(=O)NCc2ccco2)C1(C)C,-1.02%
8,CC(C)C[C@H](NC(=O)[C@@H]1CCCN1C(=O)[C@@H](N)Cc1ccc(O)cc1)C(=O)NCC(N)=O (H-YPLG-NH2),-4.74%
9,COc1ccc(NC(=O)c2c(C)nn(Cc3ccccc3Cl)c2Cl)cc1Cl,0.95%
10,CC(C)Oc1cccc(NC(=O)c2cccn(Cc3ccc4c(c3)OC(F)(F)O4)c2=O)c1,0.02%
11,COc1ccc(C(=O)C2CCCN(Cc3cnc(C)s3)C2)c(OC)c1 (stereo unspecified),-9.69%
12,COc1ccc(C[C@@H]2c3cc(O)c(OC)cc3CCN2C)cc1O,-10.2%
13,Cc1c(P(=S)(c2ccccc2)c2ccccc2)[n+]2ccccc2n1C,-0.09%
14,OC(Cn1c2ccccc2c2ccccc21)C[n+]1cccc2ccccc21 (stereo unspecified),-0.21%
15,CCc1ccc(NC(=O)C(C)OC(=O)c2c(C)nn(Cc3ccccc3)c2Cl)cc1 (stereo unspecified),-2.14%
16,COc1ccc(CCn2c(O)c(C=NCCCn3ccnc3)c(=O)[nH]c2=O)cc1OC,-9.15%
